{"source": "PubChem BioAssay (NCATS)", "note": "Inconclusive results are not listed. A number with no mark means an inactive call. Active and inactive are the calls of the source. Calls come from the whole dose curve; as a rule, active = well fitted inhibition curve with a large enough effect; inconclusive = small, poorly fitted or top-dose-only effect; inactive = no such curve, though single readings can be large or run the other way. Where a SMILES comes first, the peptide text is derived from it. The star is where a group is joined. PhAc = O=C(Cc1ccccc1)*", "data": [{"system": "Zika virus NS2B-NS3 protease (unlinked complex)", "test": "Primary screen GU Rhodamine qHTS for Zika virus inhibitors: Unlinked NS2B-NS3 protease assay (AID 1347159); note: nearly all actives have a fitted effect of over 60% in size; note: potency is the fitted concentration of half-maximal effect; for activity change, negative = inhibition: % is set by controls: 0 for no effect and ±100 for the full control effect", "details": "Recombinant ZIKV NS2B-NS3 protease, Rhodamine110 substrate fluorescence; series mostly up to 107 µM; activity change, negative = inhibition: at the top concentration", "source_text": "Avindra Nath, Ph.D., National Institute of Neurological Disorders and Stroke (NINDS), Bethesda, MD\nRadhakrishnan Padmanabhan, Ph.D., Georgetown University (GU), Washington D.C.\nZika Virus causes congenital defects, including microcephaly and is associated with Guillain-Barre syndrome, eningoencephalitis and myelitis in infected adult. […] Using a target-based approach, we hope to establish a screening paradigm to uncover novel, cell-active NS2B-NS3 protease (Zika Virus) specific inhibitors from NCATS' collection of small molecules using qHTS.\nFour assay panel was created to identify potential Zika Virus inhibitors. Namely, (1) GU unlinked NS2B-NS3 AMC tagged protease qHTS, (2) GU unlinked NS2B-NS3 Rhodamine tagged protease qHTS, (3) NINDS linked NS2B-NS3 AMC tagged protease qHTS, (4) NINDS linked NS2B-NS3 Rhodamine tagged protease qHTS. Active compounds were re-acquired and re-screened to confirm inhibition. Inhibitors were further screened against various confirmatory and counterscreens in dose response format.\nEarly Translation Branch (ETB)\nNational Center for Advancing Translational Sciences (NCATS), Rockville, MD\nNational Institute of Health (NIH), Bethesda, Maryland\nPadmanabhan lab provided the NS2B hydrophilic domain and NS3 protease domain in a noncovalent complex used for the unlinked assay. Control compound aprotinin is obtained from Thermo Scientific (#78432; Waltham, Massachusetts). Rhodamine110 substrate ([N-Cbz]-Nle-Lys-Arg-Arg-Rhod110-Arg-Arg-Lys-Nle-[N-Cbz]) was purchased from either Genscript or Bachem.\n1536-well Protease (Rhodamine110 Substrate) Assay:\nBriefly, 3 microL of enzyme (25 nM final concentration), in assay buffer (10 mM Tris-HCl pH 8.0 with 0.01% Tween 20) were dispensed into a 1,536-well solid-bottom black plate (Greiner Bio One, Monroe, NC). Twenty-three nL of compounds (final concentration range 7.28 nM to 114 microM) or control Aprotinin (final concentration range 3.47 nM to 114 microM) were transferred via Wako Pin-tool (Wako Automation, Richmond, VA). Samples were incubated (room temperature, protected from light) for 15 minutes followed by a 1 microL Rhodamine110 substrate addition (1.5 microM final concentration). Plates were then immediately read on a ViewLux High-throughput CCD imager (PerkinElmer, Waltham, MA) equipped with FITC fluorescence optics (480(20) nm excitation, 540(25) nm emission), then incubated (room temperature, protected from light) for 15 minutes (~15% conversion). The change in fluorescence intensity over the 15-minute reaction period was normalized against no-inhibitor and no-enzyme controls and the resulting percent inhibition data were fitted to a 4-parameter Hill equation. Aprotinin was used as intraplate control.", "values": [{"compound": "CC(=O)O[C@@H]1[C@H](OC(C)=O)C[C@@]2(C)C(CC[C@@H](C)[C@]23Cc2c(O)cc4c(c2O3)CN([C@@H](CCC(=O)O)C(=O)O)C4=O)C1(C)C", "note": "(stereo not given in full)", "activity change, negative = inhibition": "-13.3% [at 32.5 µM]"}, {"compound": "C=C1CC2C3(C)C(O)CC(=O)C(C)(C)C3C(O)C(OC(C)=O)C2(C)C2C(=O)OC(C)(C(=O)OC)C(=O)C12C", "note": "(stereo not given)", "activity change, negative = inhibition": "58.4% [at 57.1 µM]"}, {"compound": "CC(=O)OC(C)C(C)(O)C(=O)O[C@@H]1CC[C@]2(C)CC(=O)C(=C(C)C)C[C@H]2[C@]1(C)OC(C)=O", "note": "(stereo not given in full)", "activity change, negative = inhibition": "-12.9% [at 57.1 µM]"}, {"compound": "COC(=O)C1=CO[C@@H](O[C@@H]2O[C@H](CO)[C@@H](O)[C@H](O)[C@H]2O)/C(=C\\CO)[C@@H]1CC(=O)OCCc1ccc(O)cc1", "activity change, negative = inhibition": "-2.77% [at 57.1 µM]"}, {"compound": "C=CC(C)(O)CC/C=C(\\C)C(=O)O[C@@H]1[C@@H](O)[C@H](OC(C)(C=C)CC/C=C(\\C)C(=O)O)O[C@H](CO)[C@H]1OC(=O)/C(C)=C/CCC(C)(O)C=C", "note": "(stereo not given in full)", "activity change, negative = inhibition": "14.5% [at 32.5 µM]"}, {"compound": "CC1(C)CC(NC(=O)C(=O)Nc2ccc(Cl)cc2)CC(C)(C)N1", "activity change, negative = inhibition": "18.6%"}, {"compound": "COc1cc2nc(=NC(=O)c3cccnc3)n3c(c2cc1OC)NCC3", "activity change, negative = inhibition": "14.6%"}, {"compound": "C#CCCCn1cc(-c2cccc3c2N[C@@H](C)CC(=O)N3)cn1", "activity change, negative = inhibition": "28.9%"}, {"compound": "C[C@@]1(C(=O)O)CCC[C@@]2(C)C3=CC[C@H]4C[C@@]3(CC[C@H]12)CC4(O)CO", "note": "(stereo not given in full)", "activity change, negative = inhibition": "2%"}, {"compound": "C/C=C(/C)C(=O)O[C@H]1C[C@]2(C)O[C@@H]2[C@@H](OC(C)=O)[C@@]2(C)CC[C@@](O)(C(C)C)[C@H]12", "activity change, negative = inhibition": "-6.61%"}, {"compound": "NC(=O)[C@H](Cc1ccccc1)NC(=O)[C@H](CCCN=C(N)N)NC(=O)C12CC3CC(CC(C3)C1)C2", "activity change, negative = inhibition": "-7.71% [at 19.1 µM]"}, {"compound": "Cc1cc(CNC(=O)c2cc(C(=O)NCc3ccc(F)c(C)c3)ncn2)ccc1F", "activity change, negative = inhibition": "0%"}, {"compound": "CC1(C)CC[C@]2(C(=O)O)[C@H](O)C[C@]3(C)C(=CCC4[C@@]5(C)CC[C@H](O[C@@H]6OC[C@@H](O)[C@H](O)[C@H]6O)[C@@](C)(C(=O)O)C5CC[C@]43C)[C@@H]2C1", "note": "(stereo not given in full)", "activity change, negative = inhibition": "12.7% [at 32.5 µM]"}, {"compound": "C=C1CCC2(OC1)OC1CC3C4CC=C5CC(O)CC(O[C@@H]6OC[C@H](OC(=O)C(O)C(C)CC)[C@H](O)[C@H]6O[C@@H]6O[C@@H](C)[C@H](O)[C@@H](O)[C@H]6O)C5(C)C4CCC3(C)C1C2C", "note": "(stereo not given in full)", "activity change, negative = inhibition": "74.5% [at 32.5 µM]"}, {"compound": "CCCN1CCC[C@@H](c2cccc(S(C)(=O)=O)c2)C1", "activity change, negative = inhibition": "8.95%"}, {"compound": "CCOC(=O)c1ccc(NC2CCCCC2)c(N)c1", "activity change, negative = inhibition": "-3.78%"}, {"compound": "CC(C)c1ccc2c(c1)CCC1[C@](C)(C(=O)O)CCC[C@]21C", "note": "(stereo not given in full)", "Potency": "20 µM (active)"}, {"compound": "C=C1CCC2[C@](C)(CO)CCC[C@@]2(C)[C@@H]1CCC1=CCOC1=O", "note": "(stereo not given in full)", "activity change, negative = inhibition": "-17.8%"}, {"compound": "COc1cc(O)c2c(c1Cl)CC(C)OC2=O", "note": "(stereo not given)", "activity change, negative = inhibition": "5.58%"}, {"compound": "C=C(COC(=O)C(C)C)C1Oc2cc(C(C)=O)ccc2C1OC(=O)C(C)C", "note": "(stereo not given)", "activity change, negative = inhibition": "20.8%"}, {"compound": "C/C=C(\\C)C(=O)OC1C2(O)CC3=C4CC(=O)OC(c5ccoc5)C4(C)CCC3C(C)(C2=O)C(C(OC(C)=O)C(=O)OC)C1(C)C", "note": "(stereo not given)", "activity change, negative = inhibition": "4.71% [at 32.5 µM]"}, {"compound": "O=C(NC/C=C/CN1CCN(c2cccc(Cl)c2Cl)CC1)c1ccc(-c2ccccn2)cc1", "activity change, negative = inhibition": "18.7%"}, {"compound": "C=C1CC23CC(=O)C4C(CO)(CO)CCCC4(C)C2CCC1C3", "note": "(stereo not given)", "activity change, negative = inhibition": "2.33%"}, {"compound": "COc1cc(Nc2nc3ccccc3nc2NS(=O)(=O)c2cccc(NC(=O)c3ccc(C)c(OC)c3)c2)cc(OC)c1", "Potency": "3.55 µM (active)"}, {"compound": "C[C@@H]1O[C@@H](O[C@H]2[C@H](OC(=O)[C@]34CCC(C)(C)C[C@H]3C3=CCC5[C@@]6(C)CC[C@H](O[C@@H]7O[C@H](CO[C@@H]8OC[C@H](O)[C@H](O)[C@H]8O[C@@H]8OC[C@@H](O)[C@H](O)[C@H]8O)[C@@H](O)[C@H](O)[C@H]7O)C(C)(C)C6CC[C@@]5(C)[C@]3(C)C[C@H]4O)O[C@H](CO)[C@@H](O)[C@@H]2O)[C@H](O[C@@H]2O[C@H](CO)[C@@H](O)[C@H](O)[C@H]2O)[C@H](O)[C@H]1O[C@@H]1OC[C@@H](O)[C@H](O[C@@H]2OC[C@@H](O)[C@H](O)[C@H]2O)[C@H]1O", "note": "(stereo not given in full)", "activity change, negative = inhibition": "2.96% [at 19.1 µM]"}, {"compound": "CC(C)=CC[C@H]1O[C@]2(O)C([C@H]3CCC4[C@@]5(C)CC[C@H](O[C@@H]6O[C@H](CO)[C@H](O)[C@H](O[C@@H]7O[C@H](CO)[C@@H](O)[C@H](O)[C@H]7O)[C@H]6O[C@@H]6O[C@@H](C)[C@H](O)[C@@H](O)[C@H]6O)C(C)(C)C5CC[C@@]4(C)[C@]3(C)[C@H]2O)[C@@]1(C)O", "note": "(stereo not given in full)", "activity change, negative = inhibition": "5.11% [at 32.5 µM]"}, {"compound": "CNc1nc(C)nc(N[C@H]2CCC[C@@H](C(=O)NCc3ccc(C#N)cc3C(F)(F)F)C2)n1", "activity change, negative = inhibition": "-3.02%"}, {"compound": "CC(=O)O[C@@H]1[C@H](O[C@@H]2OC[C@](O)(CO)[C@H]2O)[C@@H](O[C@@H]2O[C@@H](C)[C@H](O)[C@@H](O[C@@H]3O[C@H](CO)[C@@H](O)[C@H](O)[C@H]3O)[C@H]2O)[C@H](OC(=O)[C@]23CCC(C)(C)C[C@H]2C2=CCC4[C@@]5(C)C[C@H](O)[C@H](O[C@@H]6O[C@H](C(=O)O)[C@@H](O)[C@H](O)[C@H]6O)[C@@](C)(C(=O)O)C5CC[C@@]4(C)[C@]2(C)CC3)O[C@@H]1C", "note": "(stereo not given in full)", "activity change, negative = inhibition": "2.67% [at 19.1 µM]"}, {"compound": "CCOC(=O)CNC(=O)[C@@H]1CCCN1C(=O)Cc1ccccc1", "note": "(PhAc-Pro-Gly-OEt)", "activity change, negative = inhibition": "4.03%"}, {"compound": "CNC(=O)c1ccc2c(c1)CCO[C@H]2CCN1CCN(c2ccc(C(N)=O)cc2)CC1", "activity change, negative = inhibition": "-1.19%"}, {"compound": "CCCCS(=O)(=O)NC(Cc1ccc(OCCCCC2CCNCC2)cc1)C(=O)O", "note": "(stereo not given)", "activity change, negative = inhibition": "1.45%"}, {"compound": "Cc1nnc(-c2ccc3occ(-c4ccc(S(C)=O)cc4)c3c2)o1", "note": "(stereo not given)", "activity change, negative = inhibition": "6.64%"}, {"compound": "OC[C@H]1O[C@@H](Oc2cc(O)cc(-c3cc4ccc(O[C@@H]5O[C@H](CO)[C@@H](O)[C@H](O)[C@H]5O)cc4o3)c2)[C@H](O)[C@@H](O)[C@@H]1O", "activity change, negative = inhibition": "-31.2% [at 57.1 µM]"}, {"compound": "COC(=O)C1=CO[C@@H](O[C@@H]2O[C@H](CO[C@@H]3O[C@H](CO)[C@@H](O)[C@H](O)[C@H]3O)[C@@H](O)[C@H](O)[C@H]2O)[C@@H]2C(CO)=CC[C@H]12", "activity change, negative = inhibition": "3.32% [at 57.1 µM]"}, {"compound": "O=C(Cc1ccccc1)OC[C@H]1O[C@H](O[C@H]2O[C@H](CO)[C@@H](O)[C@H](O)[C@H]2O)[C@H](O)[C@@H](O)[C@@H]1O", "activity change, negative = inhibition": "37.4% [at 57.1 µM]"}, {"compound": "O=C(O)CCc1ccc(NCc2cccc3c2CCCN3CCOc2ccccc2)cc1F", "Potency": "3.16 µM (active)"}, {"compound": "N#Cc1cccc(-c2c[nH]c3ncnc(N4CCOCC4)c23)c1", "activity change, negative = inhibition": "-2.06%"}, {"compound": "CC1=CC(=O)C2C(C)(C)CCC[C@]2(C)[C@H]1CC[C@H](C)CC(=O)O", "note": "(stereo not given in full)", "activity change, negative = inhibition": "5.22%"}, {"compound": "CC1(C)COC(=O)[C@@H]1O[C@@H]1O[C@H](CO)[C@@H](O)[C@H](O)[C@H]1O", "activity change, negative = inhibition": "25%"}, {"compound": "C/C=C(\\C)C(=O)O[C@H]1C=CC(=O)O[C@H]1/C=C/[C@H](O)[C@@H](C)O", "activity change, negative = inhibition": "47.7%"}]}]}
